# Measured values: PMC7862700, “An all-to-all approach to the identification of sequence-specific readers for epigenetic DNA modifications on cytosine”
# How the values were obtained:
# Test in all cases: DAPPL (digital affinity profiling via proximity ligation, sequencing); 10 mM Tris-HCl pH 7.5, 50 mM NaCl, 1 mM DTT, 4% glycerol, room temperature, 30 min; GST-TFs on glutathione beads, 16-mer random dsDNA library, 0.1% formaldehyde crosslink after washing; high values mean tight binding
# FLI1 = target: T1, FLI1 (Homo sapiens, UniProt Q01543 1-452); details: protein: recombinant; tags: N-terminal GST; dsDNA, one strand shown
# T1 sequence: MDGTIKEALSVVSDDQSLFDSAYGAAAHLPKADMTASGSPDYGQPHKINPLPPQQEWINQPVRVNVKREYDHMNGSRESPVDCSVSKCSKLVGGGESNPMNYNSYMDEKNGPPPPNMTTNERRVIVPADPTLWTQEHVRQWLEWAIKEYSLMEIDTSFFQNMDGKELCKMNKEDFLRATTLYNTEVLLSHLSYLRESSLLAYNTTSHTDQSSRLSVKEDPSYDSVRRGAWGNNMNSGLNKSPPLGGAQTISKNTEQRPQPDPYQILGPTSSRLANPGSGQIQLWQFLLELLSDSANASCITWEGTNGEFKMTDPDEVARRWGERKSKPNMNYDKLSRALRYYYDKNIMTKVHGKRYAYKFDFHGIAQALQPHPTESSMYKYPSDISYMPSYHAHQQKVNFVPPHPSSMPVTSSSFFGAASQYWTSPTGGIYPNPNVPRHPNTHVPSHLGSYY
# Summary of the method: (§1)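 After expression in yeast as GST fusions, human transcription factors were bound to glutathione beads, DNA-barcoded and mixed with a tag-only sample. The pools were incubated with 200 nmole of a 16-mer random double-stranded DNA library in Tris/NaCl/DTT/glycerol buffer (30 min, room temperature), washed and crosslinked with 0.1% formaldehyde. Proximity ligation with BsaI/T4 ligase ran for 1 h at 37 °C, before PCR amplification and sequencing on an Illumina NextSeq500. Binding signal is a hexamer's read frequency for a factor divided by its frequency for the tag-only sample.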
# ELK1 = target: T2, ELK1 (Homo sapiens, UniProt P19419 1-428); details: protein: recombinant; tags: N-terminal GST; dsDNA, one strand shown
# T2 sequence: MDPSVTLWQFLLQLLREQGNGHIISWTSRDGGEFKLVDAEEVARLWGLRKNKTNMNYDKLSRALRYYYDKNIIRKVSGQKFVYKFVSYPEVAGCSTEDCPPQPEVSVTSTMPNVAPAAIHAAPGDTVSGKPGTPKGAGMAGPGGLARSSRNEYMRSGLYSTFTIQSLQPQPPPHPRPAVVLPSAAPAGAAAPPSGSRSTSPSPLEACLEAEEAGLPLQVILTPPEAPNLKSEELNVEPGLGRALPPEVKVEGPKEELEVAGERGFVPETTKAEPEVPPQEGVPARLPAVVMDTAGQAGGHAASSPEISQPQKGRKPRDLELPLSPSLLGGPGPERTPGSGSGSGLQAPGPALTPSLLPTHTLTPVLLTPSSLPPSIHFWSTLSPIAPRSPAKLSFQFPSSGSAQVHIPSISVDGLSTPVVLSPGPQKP
# Summary of the method: as §1
# GABPA = target: T3, GABPA (Homo sapiens, UniProt Q06546 1-454); details: protein: recombinant; tags: N-terminal GST; dsDNA, one strand shown
# T3 sequence: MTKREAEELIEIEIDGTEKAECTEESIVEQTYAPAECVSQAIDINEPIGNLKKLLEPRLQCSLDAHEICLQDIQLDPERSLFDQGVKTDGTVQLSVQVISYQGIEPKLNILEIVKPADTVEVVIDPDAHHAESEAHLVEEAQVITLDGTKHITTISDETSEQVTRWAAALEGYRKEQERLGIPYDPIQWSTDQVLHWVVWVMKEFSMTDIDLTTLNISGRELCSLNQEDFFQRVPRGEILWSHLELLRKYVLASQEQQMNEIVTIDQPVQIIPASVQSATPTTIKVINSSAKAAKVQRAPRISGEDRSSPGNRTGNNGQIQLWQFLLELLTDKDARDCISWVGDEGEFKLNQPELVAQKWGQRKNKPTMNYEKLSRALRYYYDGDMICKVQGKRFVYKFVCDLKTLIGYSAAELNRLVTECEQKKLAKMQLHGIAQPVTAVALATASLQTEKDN
# Summary of the method: as §1
# ERG = target: T4, ERG (Homo sapiens, UniProt P11308 1-479); details: protein: recombinant; tags: N-terminal GST; dsDNA, one strand shown
# T4 sequence: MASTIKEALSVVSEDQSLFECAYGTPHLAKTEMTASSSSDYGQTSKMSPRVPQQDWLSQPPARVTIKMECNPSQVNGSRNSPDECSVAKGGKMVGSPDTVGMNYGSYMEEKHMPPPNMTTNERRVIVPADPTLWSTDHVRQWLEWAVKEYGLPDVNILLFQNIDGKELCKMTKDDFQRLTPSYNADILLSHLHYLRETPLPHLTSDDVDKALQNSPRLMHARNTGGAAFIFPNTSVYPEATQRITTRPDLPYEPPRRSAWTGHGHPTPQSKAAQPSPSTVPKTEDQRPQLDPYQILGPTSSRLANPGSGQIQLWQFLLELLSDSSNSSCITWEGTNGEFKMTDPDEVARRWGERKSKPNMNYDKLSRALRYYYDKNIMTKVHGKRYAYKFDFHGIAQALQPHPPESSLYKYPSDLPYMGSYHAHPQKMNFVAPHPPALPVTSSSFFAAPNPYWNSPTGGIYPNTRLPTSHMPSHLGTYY
# Summary of the method: as §1
# ELF1 = ELF1 (Homo sapiens, UniProt P32519 1-619); details: protein: recombinant; tags: N-terminal GST; dsDNA, one strand shown
# Summary of the method: as §1
# EHF = target: T5, EHF (Homo sapiens, UniProt Q9NZC4 1-300); details: protein: recombinant; tags: N-terminal GST; dsDNA, one strand shown
# T5 sequence: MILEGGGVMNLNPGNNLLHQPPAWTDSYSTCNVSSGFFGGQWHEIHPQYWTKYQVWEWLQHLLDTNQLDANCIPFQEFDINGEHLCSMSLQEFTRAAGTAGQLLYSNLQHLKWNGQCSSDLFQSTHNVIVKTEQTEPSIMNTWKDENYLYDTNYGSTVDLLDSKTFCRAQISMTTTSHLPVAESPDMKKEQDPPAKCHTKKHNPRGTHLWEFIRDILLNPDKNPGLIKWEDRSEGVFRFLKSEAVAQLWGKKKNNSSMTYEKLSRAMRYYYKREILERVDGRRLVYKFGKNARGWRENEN
# Summary of the method: as §1
# SPI1 = SPI1 (Homo sapiens, UniProt P17947 1-270); details: protein: recombinant; tags: N-terminal GST; dsDNA, one strand shown
# Summary of the method: as §1
# SPIB = SPIB (Homo sapiens, UniProt Q01892 1-262); details: protein: recombinant; tags: N-terminal GST; dsDNA, one strand shown
# Summary of the method: as §1
# ELK3 = target: T6, ELK3 (Homo sapiens, UniProt P41970 1-407); details: protein: recombinant; tags: N-terminal GST; dsDNA, one strand shown
# T6 sequence: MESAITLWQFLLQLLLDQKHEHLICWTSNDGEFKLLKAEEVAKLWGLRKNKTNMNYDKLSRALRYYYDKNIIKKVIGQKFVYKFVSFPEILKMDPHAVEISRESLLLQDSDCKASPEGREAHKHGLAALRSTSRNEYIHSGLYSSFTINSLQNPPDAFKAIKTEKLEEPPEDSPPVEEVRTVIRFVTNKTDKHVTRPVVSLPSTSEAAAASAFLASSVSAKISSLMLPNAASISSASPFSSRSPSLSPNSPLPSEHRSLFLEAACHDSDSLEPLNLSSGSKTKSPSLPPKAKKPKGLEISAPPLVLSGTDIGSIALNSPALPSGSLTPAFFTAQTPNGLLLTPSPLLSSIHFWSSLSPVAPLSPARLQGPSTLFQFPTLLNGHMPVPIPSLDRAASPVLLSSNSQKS
# Summary of the method: as §1
# FEV = target: T7, FEV (Homo sapiens, UniProt Q99581 1-238); details: protein: recombinant; tags: N-terminal GST; dsDNA, one strand shown
# T7 sequence: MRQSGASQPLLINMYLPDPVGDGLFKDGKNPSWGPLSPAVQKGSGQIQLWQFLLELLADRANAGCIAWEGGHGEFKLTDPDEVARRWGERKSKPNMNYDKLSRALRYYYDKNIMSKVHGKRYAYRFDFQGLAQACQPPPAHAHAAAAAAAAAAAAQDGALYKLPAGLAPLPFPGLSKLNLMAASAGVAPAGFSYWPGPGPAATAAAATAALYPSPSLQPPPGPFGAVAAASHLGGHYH
# Summary of the method: as §1
# ETV5 = ETV5 (Homo sapiens, UniProt P41161 1-510); details: protein: recombinant; tags: N-terminal GST; dsDNA, one strand shown
# Summary of the method: as §1
# HSF1 = HSF1 (Homo sapiens, UniProt Q00613 1-529); details: protein: recombinant; tags: N-terminal GST; chain copies: 3; dsDNA, one strand shown
# Summary of the method: as §1
# SPIC = target: T8, SPIC (Homo sapiens, UniProt Q8N5J4 1-248); details: protein: recombinant; tags: N-terminal GST; dsDNA, one strand shown
# T8 sequence: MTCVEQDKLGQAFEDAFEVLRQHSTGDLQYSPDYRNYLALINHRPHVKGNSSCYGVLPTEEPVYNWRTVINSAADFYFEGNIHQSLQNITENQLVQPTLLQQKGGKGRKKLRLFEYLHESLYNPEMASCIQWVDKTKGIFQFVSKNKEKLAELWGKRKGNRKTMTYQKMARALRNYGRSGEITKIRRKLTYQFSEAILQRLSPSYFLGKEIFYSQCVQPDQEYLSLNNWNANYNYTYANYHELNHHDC
# Summary of the method: as §1
# ELF4 = ELF4 (Homo sapiens, UniProt Q99607 1-663); details: protein: recombinant; tags: N-terminal GST; dsDNA, one strand shown
# Summary of the method: as §1
# ELK4 = target: T9, ELK4 (Homo sapiens, UniProt P28324-2 1-405); details: protein: recombinant; tags: N-terminal GST; dsDNA, one strand shown
# T9 sequence: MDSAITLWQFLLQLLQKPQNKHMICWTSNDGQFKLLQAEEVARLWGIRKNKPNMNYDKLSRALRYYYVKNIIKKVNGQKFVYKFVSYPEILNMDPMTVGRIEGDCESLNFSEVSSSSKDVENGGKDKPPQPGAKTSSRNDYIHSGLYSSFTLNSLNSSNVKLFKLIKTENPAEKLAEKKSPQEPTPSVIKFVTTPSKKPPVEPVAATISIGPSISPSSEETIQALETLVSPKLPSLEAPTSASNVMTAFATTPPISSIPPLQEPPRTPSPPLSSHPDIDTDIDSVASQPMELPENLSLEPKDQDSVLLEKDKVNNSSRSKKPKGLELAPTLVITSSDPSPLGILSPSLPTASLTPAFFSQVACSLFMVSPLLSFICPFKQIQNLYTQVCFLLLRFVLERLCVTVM
# Summary of the method: as §1
# ETV2 = target: T10, ETV2 (Homo sapiens, UniProt O00321 1-342); details: protein: recombinant; tags: N-terminal GST; dsDNA, one strand shown
# T10 sequence: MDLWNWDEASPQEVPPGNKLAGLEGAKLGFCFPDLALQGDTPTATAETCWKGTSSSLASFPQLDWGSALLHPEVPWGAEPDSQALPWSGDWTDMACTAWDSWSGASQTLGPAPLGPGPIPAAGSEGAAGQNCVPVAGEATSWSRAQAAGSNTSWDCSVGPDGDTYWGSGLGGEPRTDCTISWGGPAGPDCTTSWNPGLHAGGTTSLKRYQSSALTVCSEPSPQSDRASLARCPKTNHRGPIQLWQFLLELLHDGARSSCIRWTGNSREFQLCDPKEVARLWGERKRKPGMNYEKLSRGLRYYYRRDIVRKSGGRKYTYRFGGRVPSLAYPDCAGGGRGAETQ
# Summary of the method: as §1
# ELF3 = target: T11, ELF3 (Homo sapiens, UniProt P78545 1-371); details: protein: recombinant; tags: N-terminal GST; dsDNA, one strand shown
# T11 sequence: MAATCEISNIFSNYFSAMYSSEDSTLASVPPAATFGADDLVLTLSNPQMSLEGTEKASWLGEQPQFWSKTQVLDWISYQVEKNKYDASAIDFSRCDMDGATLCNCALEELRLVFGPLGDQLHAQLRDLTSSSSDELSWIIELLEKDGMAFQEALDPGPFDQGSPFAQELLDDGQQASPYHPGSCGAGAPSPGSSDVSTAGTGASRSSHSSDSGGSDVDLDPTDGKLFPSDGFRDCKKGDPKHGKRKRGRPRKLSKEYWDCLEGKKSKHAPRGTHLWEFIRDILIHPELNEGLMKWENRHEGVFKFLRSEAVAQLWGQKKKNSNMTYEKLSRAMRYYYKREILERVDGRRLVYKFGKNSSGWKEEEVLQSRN
# Summary of the method: as §1
# CRX = CRX (Homo sapiens, UniProt O43186 1-299); details: protein: recombinant; tags: N-terminal GST; dsDNA, one strand shown
# Summary of the method: as §1
# ETV1 = ETV1 (Homo sapiens, UniProt P50549 1-477); details: protein: recombinant; tags: N-terminal GST; dsDNA, one strand shown
# Summary of the method: as §1
# Sequence of ELF4 (Q99607 whole entry): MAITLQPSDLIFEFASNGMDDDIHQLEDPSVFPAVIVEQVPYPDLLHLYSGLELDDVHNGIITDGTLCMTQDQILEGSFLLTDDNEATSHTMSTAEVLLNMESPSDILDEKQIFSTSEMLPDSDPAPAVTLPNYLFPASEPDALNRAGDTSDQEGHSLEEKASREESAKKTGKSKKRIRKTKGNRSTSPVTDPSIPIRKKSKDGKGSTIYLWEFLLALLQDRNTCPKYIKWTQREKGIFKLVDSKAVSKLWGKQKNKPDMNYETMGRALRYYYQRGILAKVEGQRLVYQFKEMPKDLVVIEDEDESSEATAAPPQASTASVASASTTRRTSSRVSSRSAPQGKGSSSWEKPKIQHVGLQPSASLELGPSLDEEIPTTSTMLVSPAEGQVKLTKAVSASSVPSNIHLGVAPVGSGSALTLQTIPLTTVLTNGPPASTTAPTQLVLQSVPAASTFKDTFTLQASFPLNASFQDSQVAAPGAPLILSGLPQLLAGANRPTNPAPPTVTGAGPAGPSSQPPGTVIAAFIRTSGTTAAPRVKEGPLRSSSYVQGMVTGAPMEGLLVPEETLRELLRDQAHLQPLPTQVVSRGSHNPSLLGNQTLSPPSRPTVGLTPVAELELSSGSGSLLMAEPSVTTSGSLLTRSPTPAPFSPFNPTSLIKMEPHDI
# Sequence of SPIB (Q01892 whole entry): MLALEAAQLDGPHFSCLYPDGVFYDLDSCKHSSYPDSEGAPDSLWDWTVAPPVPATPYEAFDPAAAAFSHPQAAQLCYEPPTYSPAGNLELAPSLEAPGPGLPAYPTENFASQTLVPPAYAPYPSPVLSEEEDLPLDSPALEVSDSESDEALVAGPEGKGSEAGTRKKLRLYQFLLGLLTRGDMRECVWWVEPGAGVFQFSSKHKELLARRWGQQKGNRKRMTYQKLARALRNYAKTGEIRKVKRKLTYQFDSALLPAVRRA
# Sequence of HSF1 (Q00613 whole entry): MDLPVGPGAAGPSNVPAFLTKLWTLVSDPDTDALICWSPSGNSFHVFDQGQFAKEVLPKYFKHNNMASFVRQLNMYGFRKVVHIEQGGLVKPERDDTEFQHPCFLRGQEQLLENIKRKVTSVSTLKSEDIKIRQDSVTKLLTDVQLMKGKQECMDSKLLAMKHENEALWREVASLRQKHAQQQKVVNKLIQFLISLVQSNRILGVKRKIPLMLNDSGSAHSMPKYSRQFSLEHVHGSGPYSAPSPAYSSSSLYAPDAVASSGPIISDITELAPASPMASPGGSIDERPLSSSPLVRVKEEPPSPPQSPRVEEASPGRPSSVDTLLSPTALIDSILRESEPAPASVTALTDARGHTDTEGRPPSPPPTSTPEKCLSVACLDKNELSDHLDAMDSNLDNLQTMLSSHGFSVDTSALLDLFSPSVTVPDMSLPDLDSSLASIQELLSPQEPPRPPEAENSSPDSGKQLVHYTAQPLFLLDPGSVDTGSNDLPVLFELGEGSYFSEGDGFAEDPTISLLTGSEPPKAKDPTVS
# Sequence of CRX (O43186 whole entry): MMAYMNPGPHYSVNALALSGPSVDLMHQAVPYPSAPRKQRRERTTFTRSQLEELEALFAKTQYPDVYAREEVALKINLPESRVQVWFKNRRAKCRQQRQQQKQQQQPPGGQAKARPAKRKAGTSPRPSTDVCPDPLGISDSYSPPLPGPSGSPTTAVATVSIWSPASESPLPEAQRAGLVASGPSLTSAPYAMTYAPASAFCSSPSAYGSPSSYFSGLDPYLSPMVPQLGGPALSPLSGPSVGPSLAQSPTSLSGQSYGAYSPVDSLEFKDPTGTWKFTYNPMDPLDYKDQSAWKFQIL
# Sequence of ETV5 (P41161 whole entry): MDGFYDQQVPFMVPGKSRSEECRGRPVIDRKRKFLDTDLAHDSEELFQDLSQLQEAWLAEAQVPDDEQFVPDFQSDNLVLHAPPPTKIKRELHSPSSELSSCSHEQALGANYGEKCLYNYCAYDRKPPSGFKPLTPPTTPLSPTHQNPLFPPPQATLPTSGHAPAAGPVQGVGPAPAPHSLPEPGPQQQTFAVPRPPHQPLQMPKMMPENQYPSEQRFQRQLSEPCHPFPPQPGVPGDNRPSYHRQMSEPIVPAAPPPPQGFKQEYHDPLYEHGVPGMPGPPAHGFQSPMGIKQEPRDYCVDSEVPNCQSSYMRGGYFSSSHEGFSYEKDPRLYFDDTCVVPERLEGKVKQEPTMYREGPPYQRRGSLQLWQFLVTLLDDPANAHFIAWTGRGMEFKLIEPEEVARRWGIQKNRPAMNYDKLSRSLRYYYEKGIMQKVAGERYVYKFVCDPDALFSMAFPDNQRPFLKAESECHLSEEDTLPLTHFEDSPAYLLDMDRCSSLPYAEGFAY
# Sequence of ELF1 (P32519 whole entry): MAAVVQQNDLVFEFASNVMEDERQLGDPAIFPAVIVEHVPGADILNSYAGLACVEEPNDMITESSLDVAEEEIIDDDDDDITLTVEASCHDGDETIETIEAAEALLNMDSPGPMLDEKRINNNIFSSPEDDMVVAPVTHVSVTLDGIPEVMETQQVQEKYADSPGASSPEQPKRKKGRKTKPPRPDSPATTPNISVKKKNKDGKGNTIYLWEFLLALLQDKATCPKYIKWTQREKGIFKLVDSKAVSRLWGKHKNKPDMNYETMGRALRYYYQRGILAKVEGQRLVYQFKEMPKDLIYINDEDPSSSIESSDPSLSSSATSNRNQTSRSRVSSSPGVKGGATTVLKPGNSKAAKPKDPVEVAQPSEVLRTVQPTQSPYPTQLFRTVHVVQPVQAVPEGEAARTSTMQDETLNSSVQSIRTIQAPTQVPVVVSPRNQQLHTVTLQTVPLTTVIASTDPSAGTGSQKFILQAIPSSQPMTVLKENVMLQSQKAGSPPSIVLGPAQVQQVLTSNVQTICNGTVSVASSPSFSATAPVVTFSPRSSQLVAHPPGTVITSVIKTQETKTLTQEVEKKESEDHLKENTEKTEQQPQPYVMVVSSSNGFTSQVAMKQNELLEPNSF
# Sequence of ETV1 (P50549 whole entry): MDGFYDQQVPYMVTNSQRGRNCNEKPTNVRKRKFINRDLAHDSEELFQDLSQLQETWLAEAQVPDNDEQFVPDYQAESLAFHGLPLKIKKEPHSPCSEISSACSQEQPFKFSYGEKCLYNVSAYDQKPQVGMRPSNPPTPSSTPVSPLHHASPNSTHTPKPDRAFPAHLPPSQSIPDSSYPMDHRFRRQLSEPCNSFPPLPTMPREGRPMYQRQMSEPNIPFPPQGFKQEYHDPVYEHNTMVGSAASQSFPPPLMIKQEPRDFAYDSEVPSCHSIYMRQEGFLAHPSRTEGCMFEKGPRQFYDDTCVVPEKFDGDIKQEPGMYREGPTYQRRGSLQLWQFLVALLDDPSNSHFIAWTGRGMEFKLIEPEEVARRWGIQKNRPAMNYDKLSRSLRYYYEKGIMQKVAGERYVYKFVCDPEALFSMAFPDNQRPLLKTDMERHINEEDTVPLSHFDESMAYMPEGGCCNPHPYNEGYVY
sequence,measurement,setting,value
TACCAA,binding signal,FLI1,"1.14 fold enrichment (6-mer frequency, TF over GST control)"
same,binding signal,ELK1,"1.17 fold enrichment (6-mer frequency, TF over GST control)"
same,binding signal,GABPA,"1.11 fold enrichment (6-mer frequency, TF over GST control)"
same,binding signal,ERG,"1.18 fold enrichment (6-mer frequency, TF over GST control)"
same,binding signal,ELF1,"1.21 fold enrichment (6-mer frequency, TF over GST control)"
same,binding signal,EHF,"1.13 fold enrichment (6-mer frequency, TF over GST control)"
same,binding signal,SPI1,"1.16 fold enrichment (6-mer frequency, TF over GST control)"
same,binding signal,SPIB,"1.13 fold enrichment (6-mer frequency, TF over GST control)"
same,binding signal,ELK3,"1.05 fold enrichment (6-mer frequency, TF over GST control)"
same,binding signal,FEV,"1.14 fold enrichment (6-mer frequency, TF over GST control)"
same,binding signal,ETV5,"1.13 fold enrichment (6-mer frequency, TF over GST control)"
same,binding signal,HSF1,"1.14 fold enrichment (6-mer frequency, TF over GST control)"
same,binding signal,SPIC,"1.01 fold enrichment (6-mer frequency, TF over GST control)"
same,binding signal,ELF4,"1.2 fold enrichment (6-mer frequency, TF over GST control)"
same,binding signal,ELK4,"1.23 fold enrichment (6-mer frequency, TF over GST control)"
same,binding signal,ETV2,"1.09 fold enrichment (6-mer frequency, TF over GST control)"
same,binding signal,ELF3,"1.05 fold enrichment (6-mer frequency, TF over GST control)"
same,binding signal,CRX,"1.25 fold enrichment (6-mer frequency, TF over GST control)"
same,binding signal,ETV1,"1.11 fold enrichment (6-mer frequency, TF over GST control)"
